The results in this text go back to PubChem BioAssay (NCI).

Values joined by “and” are separate entries in the source; they are usually repeats but may differ in a detail not shown here. Equal entries are not always repeated. This is part of a sample that, as a whole, favours compounds with a hit. Of some 79,000 tested, about 15% had one in any assay. More than one record can exist for a structure, and the calls need not agree. Active and inactive are the calls of the source. Rule as the data show it: active = growth inhibition above about 70%; inactive = the rest.

A short description of test [1]: NCI Yeast Anticancer Drug Screen. Data for the rad50 strain (AID 155).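 Also: 0% = growth of vehicle-only cultures of the same strain.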 The following applies: S. cerevisiae rad50 strain growth inhibition, stronger effect = higher value. The procedure, abridged: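 Relative growth inhibition (compound vs vehicle) was measured in yeast with a defined repair-gene alteration.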
Test [2] can be described thus: NCI Yeast Anticancer Drug Screen. Data for the mec2-1 strain (AID 157). The following applies: S. cerevisiae mec2-1 strain, stronger effect = higher value. A digest of the protocol:
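Mutant yeast (mec2-1) grown with compound; growth inhibition relative to vehicle control reported.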

A short description of test [3]: NCI Yeast Anticancer Drug Screen. Data for the sgs1 mgt1 strain (AID 161).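 Also: 0% = growth of cultures given vehicle only.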 The settings on record: S. cerevisiae sgs1 mgt1 strain, stronger effect = higher value. The procedure, abridged:
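Growth of a repair-deficient yeast mutant was monitored after compound treatment and expressed as inhibition relative to vehicle-treated cultures.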

Test [4] in a line: NCI Yeast Anticancer Drug Screen. Data for the cln2 rad14 strain (AID 165).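 Also: 0% = growth equal to vehicle treated cultures.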 The following applies: S. cerevisiae cln2 rad14 strain, stronger effect = higher value. The procedure, abridged:
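Readout is yeast growth inhibition versus vehicle-treated controls, using a strain with cln2 and rad14 alterations exposed to compound.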

Test [5] is described as follows: NCI Yeast Anticancer Drug Screen. Data for the bub3 strain (AID 167). The settings on record: S. cerevisiae bub3 mutant strain, stronger effect = higher value. A digest of the protocol:
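Screening used yeast with an engineered genetic alteration affecting cell cycle control. Compound-exposed cultures were compared with vehicle cultures, and reduced growth was taken as inhibition.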

Test [6] is described as follows: NCI Yeast Anticancer Drug Screen. Data for the mlh1 rad18 strain (AID 175). The following applies: S. cerevisiae mlh1 rad18 strain growth inhibition, stronger effect = higher value. A digest of the protocol: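 Genetically defined yeast (DNA repair-deficient) exposed to compounds; growth inhibition determined relative to vehicle.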
Setting [7] is: at 5.0 µM (retest, dose inferred, filed as 0.5).
Where [8] appears, read: at 50.0 µM (retest, dose inferred, filed as 5.0).

Consider `C1=C(CN2CCCCC2)COc2ccccc21`, for which the growth inhibition in test [1] (setting [7]) is 9% (inactive); in test [1] (setting [8]), 30% (inactive); in test [1] (at 50.0 µM), 51.4% (inactive); in test [2] (setting [7]) it was 1% (inactive); in test [2] (setting [8]), 45% (inactive); in test [2] (at 50.0 µM), 22.9% (inactive). Further, the growth inhibition in test [3] (setting [7]) is -7% (inactive); in test [3] (setting [8]), 61% (inactive); in test [3] (at 50.0 µM), 46.5% (inactive); in test [4] (setting [7]), 0% (inactive); in test [4] (setting [8]), 28% (inactive); in test [4] (at 50.0 µM), 65% (inactive). Also, the growth inhibition was 6% (inactive) in test [5] (setting [7]); 44% (inactive) in test [5] (setting [8]); 59.8% (inactive) in test [5] (at 50.0 µM); 20% (inactive) in test [6] (setting [7]); 54% (inactive) in test [6] (setting [8]); 76.7% (active) in test [6] (at 50.0 µM).

`C=C(C)C(=O)Oc1ccc(N=Nc2ccccc2)ccc1=O`: the growth inhibition in test [1] (setting [7]) was 2% (inactive); in test [1] (setting [8]), 89% (active); in test [1] (at 50.0 µM), 95.3% (active); in test [2] (setting [7]), 5% (inactive); in test [2] (setting [8]) it was 93% (active); in test [2] (at 50.0 µM), 81% (active). Moreover, the growth inhibition in test [3] (setting [7]) was 6% (inactive); in test [3] (setting [8]), 93% (active); in test [3] (at 50.0 µM) it was 93% (active); in test [4] (setting [7]), 4% (inactive); in test [4] (setting [8]) it was 77% (active); in test [4] (at 50.0 µM) it was 59.9% (inactive). The growth inhibition in test [5] (setting [7]) is -2% (inactive); in test [5] (setting [8]), 86% (active); in test [5] (at 50.0 µM), 81.8% (active); in test [6] (setting [7]), 12% (inactive); in test [6] (setting [8]), 96% (active); in test [6] (at 50.0 µM), 94.5% (active).

On to `O=[N+]([O-])c1ccc(N/N=C/CC(O)(C(F)(F)F)C(F)(F)F)c([N+](=O)[O-])c1`, for which the growth inhibition was 0% (inactive) in test [1] (setting [7]); 98% (active) in test [1] (setting [8]); 88.6% (active) in test [1] (at 50.0 µM); -1% (inactive) in test [2] (setting [7]); 98% (active) in test [2] (setting [8]); 91.5% (active) in test [2] (at 50.0 µM). Also, the growth inhibition is -1% (inactive) in test [3] (setting [7]); 97% (active) in test [3] (setting [8]); 91.8% (active) in test [3] (at 50.0 µM); 25% (inactive) in test [4] (setting [7]); 98% (active) in test [4] (setting [8]); 88% (active) in test [4] (at 50.0 µM). Further, the growth inhibition in test [5] (setting [7]) is 13% (inactive); in test [5] (setting [8]) it was 98% (active); in test [5] (at 50.0 µM), 86.4% (active); in test [6] (setting [7]), 3% (inactive); in test [6] (setting [8]), 98% (active); in test [6] (at 50.0 µM), 89.9% (active).

Regarding `O=C1C=CC(=O)C(c2ccc3ccccc3c2)=C1`, the growth inhibition in test [1] (setting [7]) is 90% (active); in test [1] (setting [8]) it was 98% (active); in test [1] (at 50.0 µM), 99% (active); in test [2] (setting [7]), 96% (active); in test [2] (setting [8]) it was 99% (active); in test [2] (at 50.0 µM), 99.1% (active). For the same compound, the growth inhibition in test [3] (setting [7]) was 85% (active); in test [3] (setting [8]) it was 99% (active); in test [3] (at 50.0 µM), 99.2% (active); in test [4] (setting [7]), 73% (active); in test [4] (setting [8]), 98% (active); in test [4] (at 50.0 µM) it was 98.8% (active). Also, the growth inhibition in test [5] (setting [7]) was 91% (active); in test [5] (setting [8]), 97% (active); in test [5] (at 50.0 µM), 99% (active); in test [6] (setting [7]), 97% (active); in test [6] (setting [8]), 99% (active); in test [6] (at 50.0 µM), 99% (active).

As for `CCc1nc(N)nc(N)c1-c1ccc(Cl)c(N=[N+]=[N-])c1`, the growth inhibition in test [1] (setting [7]) was 41% (inactive); in test [1] (setting [8]), 40% (inactive); in test [1] (at 50.0 µM), 6.65% (inactive) and 71.2% (active); in test [2] (setting [7]), 18% (inactive); in test [2] (setting [8]) it was 21% (inactive); in test [2] (at 50.0 µM), -15.3% (inactive) and 65.5% (inactive). Besides, the growth inhibition in test [3] (setting [7]) was 56% (inactive); in test [3] (setting [8]), 54% (inactive); in test [3] (at 50.0 µM) it was -0.8% (inactive) and 61.6% (inactive); in test [4] (setting [7]), 18% (inactive); in test [4] (setting [8]), 28% (inactive); in test [4] (at 50.0 µM), -6.55% (inactive) and 62.5% (inactive). The growth inhibition in test [5] (setting [7]) was 30% (inactive); in test [5] (setting [8]) it was 26% (inactive); in test [5] (at 50.0 µM), 6.35% (inactive) and 54.5% (inactive); in test [6] (setting [7]) it was 65% (inactive); in test [6] (setting [8]) it was 62% (inactive); in test [6] (at 50.0 µM) it was -1.7% (inactive) and 27.7% (inactive).

`CC(=O)Nc1nc([N+](=O)[O-])c(C(C)C)s1`: the growth inhibition in test [1] (setting [7]) was 4% (inactive); in test [1] (setting [8]) it was 1% (inactive); in test [1] (at 50.0 µM), 10.1% (inactive); in test [2] (setting [7]), -2% (inactive); in test [2] (setting [8]) it was 4% (inactive); in test [2] (at 50.0 µM) it was 10.6% (inactive). In addition, the growth inhibition in test [3] (setting [7]) was 3% (inactive); in test [3] (setting [8]), 4% (inactive); in test [3] (at 50.0 µM) it was -1.85% (inactive); in test [4] (setting [7]) it was -6% (inactive); in test [4] (setting [8]) it was -4% (inactive); in test [4] (at 50.0 µM), 1.55% (inactive). For the same compound, the growth inhibition is -3% (inactive) in test [5] (setting [7]); 9% (inactive) in test [5] (setting [8]); -7.8% (inactive) in test [5] (at 50.0 µM); 5% (inactive) in test [6] (setting [7]); 15% (inactive) in test [6] (setting [8]); 18.2% (inactive) in test [6] (at 50.0 µM).

In the case of `O=C1C=CC(=O)N1c1ccc(N=Nc2ccccc2)cc1`, the growth inhibition in test [1] (setting [7]) is 97% (active); in test [1] (setting [8]) it was 99% (active); in test [1] (at 50.0 µM), 86.2% (active) and 7.45% (inactive); in test [2] (setting [7]) it was 99% (active); in test [2] (setting [8]), 99% (active); in test [2] (at 50.0 µM) it was 86.2% (active) and -13.1% (inactive). Also, the growth inhibition in test [3] (setting [7]) was 99% (active); in test [3] (setting [8]), 91% (active); in test [3] (at 50.0 µM) it was 89.7% (active) and 21.8% (inactive); in test [4] (setting [7]) it was 98% (active); in test [4] (setting [8]) it was 92% (active); in test [4] (at 50.0 µM), 87.2% (active) and 20.6% (inactive). For the same compound, the growth inhibition in test [5] (setting [7]) was 99% (active); in test [5] (setting [8]), 91% (active); in test [5] (at 50.0 µM), 87% (active) and 5.75% (inactive); in test [6] (setting [7]), 98% (active); in test [6] (setting [8]) it was 99% (active); in test [6] (at 50.0 µM), 85.5% (active) and 5.9% (inactive).

As to `CC1=CC(C)(C)Nc2ccc(CSc3ccccc3)cc21`, the growth inhibition in test [1] (setting [7]) was 7% (inactive); in test [1] (setting [8]) it was 25% (inactive); in test [1] (at 50.0 µM) it was 8.1% (inactive) and 36.4% (inactive); in test [2] (setting [7]), -8% (inactive); in test [2] (setting [8]), -17% (inactive); in test [2] (at 50.0 µM), 11.9% (inactive) and 5.5% (inactive). Further, the growth inhibition in test [3] (setting [7]) was -1% (inactive); in test [3] (setting [8]), 10% (inactive); in test [3] (at 50.0 µM), 12.4% (inactive) and 13.9% (inactive); in test [4] (setting [7]), -13% (inactive); in test [4] (setting [8]), 6% (inactive); in test [4] (at 50.0 µM), -1.1% (inactive) and 19.8% (inactive). Also, the growth inhibition in test [5] (setting [7]) is -11% (inactive); in test [5] (setting [8]), 6% (inactive); in test [5] (at 50.0 µM), 29.3% (inactive) and 60.9% (inactive); in test [6] (setting [7]) it was 23% (inactive); in test [6] (setting [8]), 16% (inactive); in test [6] (at 50.0 µM), 37.4% (inactive) and 15.6% (inactive).
